# Inconclusive results are not listed. Calls of active or inactive are those of the source. Rule for the calls: active = hit-call score of the fitted dose curve at least 0.9, where 1 is the maximum; inconclusive = response in the unintended direction; inactive = score below 0.9.
# Read-out: ABC Transporter (ABCB11), ABCB11 (gene 8647)
# Assay: CLD_ABCB11_6hr: CellzDirect (CLD) Gene Expression Assay for ABC Transporter (ABCB11) at 6 hours (AID 2283675);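 note: hits raise ABCB11 mRNA level so AC50 marks induction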
# Procedure: CLD_6hr is a cell-based, multiplexed-readout assay that uses hepatocyte, a human liver primary cell, with measurements taken at 6 hours after chemical dosing in a 96-well plate.CLD_ABCB11_6hr is one of 16 assay component(s) measured or calculated from the CLD_6hr assay. It is designed to make measurements of mRNA induction, a form of inducible reporter, as detected with chemiluminescence signals by Quantitative Nuclease Protection Assay (qNPA) technology.Data from the assay component CLD_ABCB11_6hr was analyzed at the endpoint, CLD_ABCB11_6hr, in the positive analysis fitting direction relative to DMSO as the negative control and baseline of activity. Using a type of inducible reporter, gain-of-signal activity can be used to understand changes in the reporter gene as they relate to the gene ABCB11. Furthermore, this assay endpoint can be referred to as a primary readout. To generalize the intended target to other relatable targets, this assay endpoint is annotated to the transporter intended target family, where subfamily is ABC transporter.
# Human hepatocyte cultures were treated daily for two consecutive days with fresh dosing solutions containing appropriate concentrations of the 320 ToxCast chemicals (chemical identities were blinded to CellzDirect and other ToxCast collaborators), vehicle control (0.2% DMSO), and positive control inducers as summarized in Table 1. Due to the large number of treatment groups and chemicals examined, the ToxCast chemicals were divided into two groups (spanning two independent cultures of hepatocytes from separate donor preparations (Hu778: ToxCast plates 1 and 2; Hu776: ToxCast plates 3 and 4). Each preparation of human hepatocyte cultures was treated with respective vehicle control, medium only control, set of six positive controls/reference chemicals for the five hepatic receptor pathways, and a subset of eight of the ToxCast chemicals (indoxacarb, pyrithiobac-sodium, norflurazon, cyhalofop-butyl, methomyl, thiram, acetochlor, and propiconazole). These replicate data, coupled with internal replicates designed within the blinded ToxCast chemical library, provided additional data to evaluate interindividual differences between hepatocyte preparations and their potential impact on chemical profiles.Cell morphology and integrity were evaluated using phase-contrast microscopy as an indicator of hepatocyte cell health (Tyson & Green, 1987). Cultures for each treatment group (i.e., media, vehicle [0.2% DMSO], positive control inducers [multiple concentrations], and the ToxCast chemicals [multiple concentrations]) were observed and cell morphology was assessed relative to vehicle control cultures at each harvest time point (0, 6, 24, or 48 h). […] Images were evaluated at the conclusion of the study to assess changes in cell integrity and account for the effects of chemical exposure on uncharacteristic changes in concentration-dependent gene expression profiles. The results from these determinations of apparent cytotoxicity were annotated (yes/no) alongside the corresponding qNPA data for reference.At the conclusion of each treatment period, hepatocyte cultures (96-well) were washed with 1 volume of HBSS, lysed by addition of 25 ul ArrayPlate lysis buffer (HTG, Tucson, AZ), and 70 ul/well of Denaturation Oil, denatured by incubation at 95C for 10 min, and frozen at approximately -70C until analysis by nuclease protection assay (qNPA) (Roberts et al., 2007). For qNPA analysis, cell lysates were thawed at 50C for approximately 30 min, qNPA probes were added, and samples were incubated at 95C for 10 min to begin the detection process by denaturing the target RNA, dissociating the duplexes and secondary structure hybridization. At the conclusion of the hybridization period, S1 nuclease reagent was added to each sample to digest all nonprotected nucleotides at 50C for 60-90 min. […]
Structure (SMILES),outcome,AC50
CN1CSC(=S)N(C)C1,inactive,–
[2H]C1([2H])[n+]2ccccc2-c2cccc[n+]2C1([2H])[2H],inactive,–
C[C@H]1[C@H](c2ccc(Cl)cc2)SC(=O)N1C(=O)NC1CCCCC1,inactive,–
CNC(=O)CSP(=S)(OC)OC,inactive,–
CCN(CC)C(=O)SCc1ccc(Cl)cc1,inactive,–
CCCN(CCOc1c(Cl)cc(Cl)cc1Cl)C(=O)n1ccnc1,inactive,–
CCOCN(C(=O)CCl)c1c(C)cccc1CC,inactive,–
CC[C@H](C)[C@H]1O[C@]2(C=C[C@@H]1C)C[C@@H]1C[C@@H](C/C=C(\C)[C@@H](O[C@H]3C[C@H](OC)[C@@H](O[C@H]4C[C@H](OC)[C@@H](O)[C@H](C)O4)[C@H](C)O3)[C@@H](C)/C=C/C=C3\CO[C@@H]4[C@H](O)C(C)=C[C@@H](C(=O)O1)[C@]34O)O2 (tested in a mixture with another compound),–,0.332 µM (active)
CCC(C)(C)C(=O)OC1=C(c2ccc(Cl)cc2Cl)C(=O)OC12CCCCC2,inactive,–
O=C(NC(=O)c1c(F)cccc1F)Nc1ccc(OC(F)(F)C(F)OC(F)(F)F)c(Cl)c1 (stereo unspecified),inactive,–
O=C1c2ccccc2C(=O)N1SC(Cl)(Cl)Cl,inactive,–
Clc1ccccc1-c1nnc(-c2ccccc2Cl)nn1,inactive,–
CCS(=O)(=O)c1cccnc1S(=O)(=O)NC(=O)Nc1nc(OC)cc(OC)n1,inactive,–
O=[N+]([O-])/N=C1\NCCN1Cc1ccc(Cl)nc1,inactive,–
CC1(C)C(C=C(Cl)Cl)C1C(=O)OC(C#N)c1ccc(F)c(Oc2ccccc2)c1 (stereo unspecified),inactive,–
O=C(O)C(F)(F)C(F)(F)C(F)(F)C(F)(F)C(F)(F)C(F)(F)C(F)(F)F,inactive,–
CNC(=O)/C=C(\C)OP(=O)(OC)OC,inactive,–
CCCN(CCC)c1c([N+](=O)[O-])cc(C(F)(F)F)cc1[N+](=O)[O-],inactive,–

Structure (SMILES),outcome,AC50
N#CN,inactive,–
COP(=O)(OC)OC=C(Cl)Cl,inactive,–
O=C(Nc1ccccc1)Nc1cnns1,inactive,–
CC(C)(C)C(O)C(Oc1ccc(Cl)cc1)n1cncn1 (stereo unspecified),inactive,–
COC(=O)c1ccccc1CS(=O)(=O)NC(=O)Nc1nc(OC)cc(OC)n1,inactive,–
O=[N+]([O-])c1c(Cl)c(Cl)c(Cl)c(Cl)c1Cl,inactive,–
CCC(C)(NC(=O)c1cc(Cl)c(C)c(Cl)c1)C(=O)CCl (stereo unspecified),inactive,–
COC(=O)c1ccccc1S(=O)(=O)NC(=O)N(C)c1nc(C)nc(OC)n1,inactive,–
CCc1ccc(C(=O)NN(C(=O)c2cc(C)cc(C)c2)C(C)(C)C)cc1,–,20 µM (active)
COC(=O)c1ccccc1S(=O)(=O)NC(=O)Nc1nc(C)nc(OC)n1,inactive,–
N#Cc1c(Cl)c(Cl)c(Cl)c(C#N)c1Cl,–,20 µM (active)
O=S(=O)(O)C(F)(F)C(F)(F)C(F)(F)C(F)(F)C(F)(F)C(F)(F)C(F)(F)C(F)(F)F,inactive,–
CCC(C)Nc1c([N+](=O)[O-])cc(C(C)(C)C)cc1[N+](=O)[O-] (stereo unspecified),inactive,–
O=S1OCC2C(CO1)C1(Cl)C(Cl)=C(Cl)C2(Cl)C1(Cl)Cl (stereo unspecified),inactive,–
Oc1cc(Cl)ccc1Oc1ccc(Cl)cc1Cl,inactive,–
OCCOc1ccccc1,inactive,–
CC1(c2ccc(Oc3ccccc3)cc2)OC(=O)N(Nc2ccccc2)C1=O (stereo unspecified),inactive,–
CNC(=O)Oc1cccc(N=CN(C)C)c1,inactive,–

# From PubChem BioAssay (EPA / NIEHS)
